Only some compounds are listed: those with a hit (about 2.6% of all), similar ones and a draw of the others.
DNA FID counter: fluorescent intercalator displacement, NS3 helicase counter-screen | AID 1845 | DNA fluorescent intercalator displacement, fluorescence | inhibition, % at 7.9 µM | 0.17% of 290,000 active; in the data active means inhibition above about 37%;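 further: 0% = vehicle and 100% = reference compound; higher means more ethidium bromide displaced from hairpin DNA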
GPR7 antagonist: blocks human GPR7 receptor signaling; inhibition, % at 4.4 µM; AID 1861; P48145; 1.1% of 290,000 active; GPR7-expressing cells, fluorescence antagonist assay; in the data active means inhibition above about 16%, passing the limit was not always enough;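 further: cells stimulated with the agonist NPW; 0% = agonist with vehicle and 100% = vehicle without agonist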
Target sequence (P48145 whole entry, looked up): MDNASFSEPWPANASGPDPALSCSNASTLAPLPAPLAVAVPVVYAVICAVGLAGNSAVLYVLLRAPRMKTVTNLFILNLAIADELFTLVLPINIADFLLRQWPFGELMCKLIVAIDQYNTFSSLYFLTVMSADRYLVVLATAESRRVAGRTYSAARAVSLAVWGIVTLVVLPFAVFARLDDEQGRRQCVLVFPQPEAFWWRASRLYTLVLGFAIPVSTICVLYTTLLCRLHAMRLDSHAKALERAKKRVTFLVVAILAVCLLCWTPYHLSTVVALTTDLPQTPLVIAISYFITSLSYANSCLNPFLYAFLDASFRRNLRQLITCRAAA
Ba/F3 V617F tox: lowers viability of Ba/F3 cells expressing EpoR and JAK2V617F; ATP luminescence; inhibition, % at 5.6 µM; 1.1% of 220,000 active;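 active means inhibition above the campaign mean plus 3 SD over all tested compounds, cut at about 24% in these data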;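 further: cytokine-independent growth of Ba/F3 cells driven by EpoR plus mutant JAK2; 0% = DMSO-treated cells and 100% = JAK inhibitor I control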
BaF3 parental: reduces parental Ba/F3 cell viability, JAK2V617F counter-screen; CellTiter-Glo ATP luminescence; inhibition, % at 5.6 µM; 1.1% of 220,000 active;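 active means inhibition above a per-campaign cutoff, the mean inhibition of all tested compounds plus 3 SD, cut at about 27% in these data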;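 further: 0% = DMSO wells and 100% = JAK Inhibitor I control wells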
KLF5 inh: suppresses KLF5 promoter-driven expression; DLD-1 KLF5 promoter-luciferase reporter, luminescence; inhibition, % at 5 µM; 0.23% of 290,000 active;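 active means inhibition above a per-plate limit of that plate's mean compound inhibition plus 3 SD, cut at about 60% in these data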;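 further: 0% = DMSO wells and 100% = LY294002 at 200 µM; higher means less KLF5 promoter-driven luciferase light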
IEC-6 cytotox: kills IEC-6 intestinal cells in KLF5 counter-screen | IEC-6 cytotoxicity, luminescence viability | inhibition, % at 5 µM | 0.78% of 290,000 active;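 further: 0% = plate median of test compound wells and 100% = cytotoxic reference compound wells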
GPR7 antag conf: confirmation of human GPR7 antagonists; shares compounds with GPR7 antagonist; GPR7-expressing cells, calcium fluorescence antagonist mode; inhibition, % at 4.4 µM; 52% of 2,400 active; in the data active means inhibition above about 24%;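 further: stimulated with the GPR7 agonist NPW; 0% = agonist plus vehicle and 100% = vehicle alone without agonist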
MCHR1 antagonist: counter-screen for GPR7 antagonists: antagonists of human MCHR1 | shares compounds with GPR7 antagonist | MCHR1-expressing cells, fluorescence antagonist assay | inhibition, % at 4.4 µM | 62% of 2,400 active | AID 2148;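 further: 0% = vehicle with agonist and 100% = vehicle without agonist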
Starred values were filed as active, the others as inactive. Unless noted, no stated cut-off is given here; in the data, active means inhibition above about 22%; inactive means the rest.

How did O=C(C1CCN(S(=O)(=O)c2cccc3cccnc23)CC1)N1CCN(c2ccccn2)CC1 do in these assays?
DNA FID counter: -28.8; GPR7 antagonist: -0.5; Ba/F3 V617F tox: -3.2; BaF3 parental: 7.5; KLF5 inh: -22.2; IEC-6 cytotox: -0.1

What do the screens show for `COc1ccc(N=C2NN=C(c3ccc4c(c3)OCCO4)CS2)cc1`?
DNA FID counter: -6.0; GPR7 antagonist: 23.4*; Ba/F3 V617F tox: -4.0; BaF3 parental: -0.2; KLF5 inh: 5.3; IEC-6 cytotox: -6.9; GPR7 antag conf: 19.8; MCHR1 antagonist: 16.8

How did Cc1nnsc1NC(=O)OCc1ccc(C(C)(C)C)cc1 do in these assays?
DNA FID counter: -14.7; GPR7 antagonist: 22.2*; Ba/F3 V617F tox: -4.9; BaF3 parental: 4.4; KLF5 inh: -18.8; IEC-6 cytotox: 0.4; GPR7 antag conf: 36.1*; MCHR1 antagonist: 51.0*

Results for CCc1ccc(N(C(=O)Cn2nnc(-c3ccccc3)n2)C(C(=O)NC2CCCCC2)c2ccccn2)cc1 (configuration not stated) ?
DNA FID counter: -6.5; GPR7 antagonist: 8.0; Ba/F3 V617F tox: 1.9; BaF3 parental: 5.9; KLF5 inh: 2.8; IEC-6 cytotox: 2.1

How did CCN(CC)c1ccc2cc(-c3nc4ccccc4[nH]3)c(=O)oc2c1 do in these assays?
DNA FID counter: -0.1; GPR7 antagonist: 28.2*; Ba/F3 V617F tox: -0.7; BaF3 parental: 1.9; KLF5 inh: -117.3; IEC-6 cytotox: 4.6; GPR7 antag conf: 80.9*; MCHR1 antagonist: 89.0*

How did Cc1ccc(C(=O)c2coc3c2C(=O)C(=O)c2ccccc2-3)cc1 do in these assays?
DNA FID counter: -8.1; GPR7 antagonist: 11.4; Ba/F3 V617F tox: 3.6; BaF3 parental: 8.2; KLF5 inh: -35.4; IEC-6 cytotox: -1.1

How did CC(C)C(c1nnnn1Cc1ccc(F)cc1)N1CCN(C(=O)c2ccco2)CC1 (configuration not stated) do in these assays?
DNA FID counter: -33.4; GPR7 antagonist: 1.0; Ba/F3 V617F tox: 3.4; BaF3 parental: 6.0; KLF5 inh: -24.1; IEC-6 cytotox: 8.3

What do the screens show for `O=c1c2ccccc2n(CC(O)CN2CCOCC2)c2ccccc12` (configuration not stated)?
DNA FID counter: 6.8; GPR7 antagonist: 42.1*; KLF5 inh: -8.6; IEC-6 cytotox: 1.2; GPR7 antag conf: 0.8; MCHR1 antagonist: 0.2

How did COc1ccc(CN2C(=O)CSC2c2ccccn2)cc1 (configuration not stated) do in these assays?
DNA FID counter: -4.2; GPR7 antagonist: -15.3; Ba/F3 V617F tox: -3.2; BaF3 parental: -0.8; KLF5 inh: -12.8; IEC-6 cytotox: -3.0

Results for Cc1ccc(CSCc2ccc(C(=O)NCCC(C)C)o2)cc1 ?
DNA FID counter: -31.0; GPR7 antagonist: 5.6; KLF5 inh: -5.3; IEC-6 cytotox: -10.4

Results for COc1ccc(CNC(=O)CSc2nnc(C)c(=O)[nH]2)cc1 ?
DNA FID counter: 1.2; GPR7 antagonist: 25.3*; Ba/F3 V617F tox: -4.0; BaF3 parental: 3.4; KLF5 inh: -25.5; IEC-6 cytotox: -3.8; GPR7 antag conf: -5.7; MCHR1 antagonist: -0.1

How did On1onc2c3cc(-c4ccccc4)nc3ccc21 do in these assays?
DNA FID counter: 35.8; GPR7 antagonist: 29.7*; Ba/F3 V617F tox: 99.6*; BaF3 parental: 97.2*; KLF5 inh: -3.2; IEC-6 cytotox: 3.0; GPR7 antag conf: 23.7; MCHR1 antagonist: 67.0*

How did Cc1ccc(-c2cc(C(=O)N3CCC(C)CC3)c3ccccc3n2)cc1 do in these assays?
DNA FID counter: -46.6; GPR7 antagonist: -3.1; KLF5 inh: -40.8; IEC-6 cytotox: 3.5

Results for O=C(c1ccccn1)N(Cc1ccco1)C1(C(=O)NC2CCCC2)CCCCC1 ?
DNA FID counter: -28.4; GPR7 antagonist: 36.6*; Ba/F3 V617F tox: 6.0; BaF3 parental: 45.4*; KLF5 inh: 17.7; IEC-6 cytotox: -0.3; GPR7 antag conf: 28.4*; MCHR1 antagonist: 20.7

How did Cn1c(=O)oc2cc(S(=O)(=O)Nc3ccc4c(c3)OCO4)ccc21 do in these assays?
DNA FID counter: 0.9; GPR7 antagonist: 3.6; Ba/F3 V617F tox: -3.7; BaF3 parental: 5.4; KLF5 inh: -1.3; IEC-6 cytotox: -6.3

How did Cn1c(=NC(=O)c2cccc([N+](=O)[O-])c2)sc2ccccc21 do in these assays?
DNA FID counter: -2.1; GPR7 antagonist: -11.3; Ba/F3 V617F tox: 0.9; BaF3 parental: 7.8; KLF5 inh: -8.1; IEC-6 cytotox: -1.3

How did CC(C)(C)n1nnnc1C(c1cccs1)N(Cc1ccccc1)Cc1ccco1 (configuration not stated) do in these assays?
DNA FID counter: -19.4; GPR7 antagonist: -6.8; Ba/F3 V617F tox: -1.2; BaF3 parental: 2.3; KLF5 inh: 4.3; IEC-6 cytotox: -0.3

How did O=C(NCCN1CCOCC1)NC1(C(F)(F)F)Oc2ccccc2O1 do in these assays?
DNA FID counter: -1.4; GPR7 antagonist: 2.1; Ba/F3 V617F tox: 2.5; BaF3 parental: 9.3; KLF5 inh: -2.0; IEC-6 cytotox: 3.0

What do the screens show for `CC(=O)NCCn1c(SCc2cc(F)ccc2F)nc2ccccc2c1=O`?
DNA FID counter: -3.8; GPR7 antagonist: 32.6*; Ba/F3 V617F tox: 2.4; BaF3 parental: 8.9; KLF5 inh: 19.5; IEC-6 cytotox: 1.5; GPR7 antag conf: -5.0; MCHR1 antagonist: -2.8

How did O=C(NC1CCCC1)C(c1ccsc1)N(Cc1ccccc1)C(=O)Cc1cccs1 (configuration not stated) do in these assays?
DNA FID counter: -24.2; GPR7 antagonist: 26.2; Ba/F3 V617F tox: 1.2; BaF3 parental: 7.8; KLF5 inh: -11.2; IEC-6 cytotox: -3.8

How did Cc1ccc(C)n1-c1ccc(C(=O)NCc2ccncc2)cc1 do in these assays?
DNA FID counter: -4.0; GPR7 antagonist: -9.7; Ba/F3 V617F tox: -3.6; BaF3 parental: 1.3; KLF5 inh: -1.9; IEC-6 cytotox: -2.9

What do the screens show for `COc1cc(OC)c(CN2CCN(c3ccc(F)cc3)CC2)cc1Br`?
DNA FID counter: 7.5; GPR7 antagonist: 21.8*; Ba/F3 V617F tox: -0.9; BaF3 parental: 5.6; KLF5 inh: -31.9; IEC-6 cytotox: -3.4; GPR7 antag conf: 17.0; MCHR1 antagonist: 17.9

How did CCOc1c(Br)cc(/C=C(\C#N)C(=O)NC2CC2)cc1OC do in these assays?
DNA FID counter: -14.9; GPR7 antagonist: 24.2*; KLF5 inh: 0.4; IEC-6 cytotox: 7.0; GPR7 antag conf: 47.3*; MCHR1 antagonist: 41.2*

Results for O=C(NC1CCCCC1)C(c1ccccc1)N(Cc1ccco1)C(=O)c1csnn1 (configuration not stated) ?
DNA FID counter: -33.6; GPR7 antagonist: 12.9; KLF5 inh: -13.4; IEC-6 cytotox: -8.7
